Measurements from PubChem BioAssay (NCI).
The panel holds about 79,000 compounds, 15% with a hit somewhere; the sample as a whole holds those more often. No stated cut-off is given here; in the data, active means growth inhibition above about 70%; inactive means the rest.

Assays:
[1] = NCI Yeast Anticancer Drug Screen. Data for the rad50 strain (AID 155);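 further: 0% = growth of vehicle-only cultures of the same strain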; details: S. cerevisiae rad50 strain growth inhibition; at 50.0 µM; stronger effect = higher value
Outline: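 Compounds were tested on a yeast strain with an engineered DNA damage repair alteration; the reported value is growth inhibition normalised to vehicle treatment.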

[2] = NCI Yeast Anticancer Drug Screen. Data for the mec2-1 strain (AID 157); details: S. cerevisiae mec2-1 strain, at 50.0 µM, stronger effect = higher value
Outline: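 Using mec2-1 yeast: add compound, measure growth, express inhibition versus vehicle-treated cultures.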

[3] = NCI Yeast Anticancer Drug Screen. Data for the sgs1 mgt1 strain (AID 161);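 further: 0% = growth of cultures given vehicle only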; details: S. cerevisiae sgs1 mgt1 strain, at 50.0 µM, stronger effect = higher value
Outline: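 Yeast cells carrying a defined DNA-repair defect were exposed to test compounds. Growth inhibition was measured relative to vehicle-treated controls.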

[4] = NCI Yeast Anticancer Drug Screen. Data for the cln2 rad14 strain (AID 165);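 further: 0% = growth equal to vehicle treated cultures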; details: S. cerevisiae cln2 rad14 strain, at 50.0 µM, stronger effect = higher value
Outline: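 Yeast strain cln2 rad14, bearing defects in cell cycle control and DNA repair, serves as the test system; values reflect growth inhibition compared with vehicle.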

[5] = NCI Yeast Anticancer Drug Screen. Data for the bub3 strain (AID 167); details: S. cerevisiae bub3 mutant strain, at 50.0 µM, stronger effect = higher value
Outline: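 Growth of a checkpoint-deficient yeast mutant is measured after compound exposure. Values represent inhibition relative to vehicle.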

[6] = NCI Yeast Anticancer Drug Screen. Data for the mlh1 rad18 strain (AID 175); details: S. cerevisiae mlh1 rad18 strain growth inhibition; at 50.0 µM; stronger effect = higher value
Outline: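 Steps: expose repair-defective yeast to compound; measure growth; express inhibition against vehicle-treated controls.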

Measured: growth inhibition

CCCCNc1nc2ccccc2c2c1ncn2CC(C)C
inactive: [1] -7.4% | [2] 34.5% | [3] 14.1% | [4] 23.5% | [5] 46.5% | [6] 30.3%

Clc1ccccc1CN1COc2c(ccc3ccccc23)C1
inactive: [1] 35.5% | [2] 14.3% | [3] 32.6% | [4] 19.6% | [5] 25.5% | [6] 22.6%

COC(=O)c1cc(-c2cccc3ccccc23)[nH]c(=O)c1C#N
inactive: [1] 8.85% | [2] 0.35% | [3] 17.6% | [4] 18.7% | [5] -6.6% | [6] 21.9%

Cc1[nH]c(=O)cc(C(=O)O)c1CN
inactive: [1] 7.15% | [2] -8.75% | [3] 3.7% | [4] -59.2% | [5] -7.25% | [6] -3.45%

CC1=CC2CC(C)C1(C)CCc1ccoc12 (stereo not given)
inactive: [1] 2.8% | [2] -11.7% | [3] -2.8% | [4] 6.75% | [5] 9.85% | [6] 4.7%

FC(F)(F)c1ccc(C2ON=C(c3ccccc3)N2C23CC4CC(CC(C4)C2)C3)cc1 (stereo not given)
inactive: [1] 17.1% | [2] 4.1% | [3] 25.1% | [4] -0.4% | [5] -7.5% | [6] 1.25%

O=C1CSC(C(N=Nc2ccc(Cl)cc2)c2nc3ccccc3[nH]2)=N1 (stereo not given)
inactive: [1] -50.6% | [2] -26.3% | [3] -43.1% | [4] -18.1% | [5] -42.6% | [6] -46.7%

O=C(O)C(c1ccccc1)C(O)C1CCCC1 (stereo not given)
inactive: [1] -2.9% | [2] -11.1% | [3] 1.05% | [4] -10.8% | [5] -7.3% | [6] -4.45%

CCc1c(C)c2n(c1C)C(=O)C=C2N(CC)CC
inactive: [1] -11.2% | [2] -18.1% | [3] -38.1% | [4] -6.45% | [5] -2% | [6] -20.6%

O=C(O)C1=C(C(=O)O)C2CCC1C2
inactive: [1] -25.1% | [2] -33.5% | [3] -23.2% | [4] 2.65% | [5] -11.8% | [6] -14.4%

Nc1ccc(S(=O)(=O)NCCS(=O)(=O)O)cc1
inactive: [1] 3.45% | [2] 4.25% | [3] -36.8% | [4] -29.3% | [5] -16.2% | [6] -3.75%

CC(C)(C)OC1COCCO1 (stereo not given)
inactive: [1] 12.1% | [2] -5.35% | [3] 8.35% | [4] 1.3% | [5] 8% | [6] 13.8%

CCc1ccc(/C(C#N)=C/c2ccc(N(C)CCC#N)cc2)cc1
inactive: [1] 10.8% | [2] 2.8% | [3] 18.8% | [4] 5% | [5] 16.9% | [6] -23.9%

Cc1nccc2cccc(CNC(C)C)c12
inactive: [1] 3.7% | [2] 2.7% | [3] 4.1% | [4] 7% | [5] -11.2% | [6] -4.25%

CCOP(=O)(CCP(=O)(CCP(=O)(OCC)OCC)CCP(=O)(OCC)OCC)OCC
inactive: [1] -8.05% | [2] 2.5% | [3] -8.05% | [4] -30.2% | [5] -1.55% | [6] -9.2%

O=Cc1ccc2ccocc1-2
inactive: [1] 9.15% | [2] 14.8% | [3] -27.6% | [4] -11.8% | [5] -20.7% | [6] -41.2%

NC(=O)c1cc(Br)ccc1O
inactive: [1] 11.2% | [2] -12.7% | [3] 6.9% | [4] 8.9% | [5] -19.4% | [6] 17.2%

O=C(O)C1c2ccccc2-c2ccccc21
inactive: [1] 52.4% | [2] 31.6% | [3] 41.5% | [4] -37.7% | [5] 37.6% | [6] 39%

NOCc1cc(Cl)sc1Cl
inactive: [1] 24.9% | [2] -2.9% | [3] 6.1% | [4] 60% | [5] -23.9% | [6] 11.3%

COc1ccc2c(O)cc(C(=O)O)c(-c3ccccc3)c2c1
inactive: [1] -4.7% | [2] -12.8% | [3] -3.95% | [4] -17.5% | [5] 5.05% | [6] -22.6%
